Data from PubChem BioAssay AID720706 (Broad Institute, 2013).
Among all 350,000 compounds or so, about 5,500 (1.6%) were called active.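 Rule for the calls: active = significant combined selectivity score with lowered wild-type GFP, culture density cut under 30%, mutant RFP and density less affected; inactive = any of these conditions unmet.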 The entries come from a sample that favours actives as a whole.

Experiment: GFP drop in mixed WT/humanized-ribosome E. coli culture – GFP/RFP fluorescence, OD600, single point, bacterial rRNA inhibitor project, primary screen (AID 720706)
Settings: E. coli WT GFP vs humanized-ribosome RFP mutants, 24 h; GFP signal change (wild-type ribosome): stronger effect = lower value, DMSO median 0, no signal -100; OD600 change: measured here: OD600 growth, DMSO median 0, no signal -100; RFP signal change: measured here: RFP humanized mutant strains, DMSO median 0, no signal -100, concentration not given here

Row | SMILES | GFP signal change (wild-type ribosome) | OD600 change | RFP signal change
1 | COc1cccc(Nc2nc(N)c([N+](=O)[O-])c(NCc3ccco3)n2)c1 | -45.5% (active) | -19.5% | -12.3%
2 | C[C@H](CO)N1C[C@H](C)[C@H](CN(C)C(=O)C2CC2)Oc2cc(-c3cccnc3)ccc2S1(=O)=O | -1.18% (inactive) | 3.4% | 0.533%
3 | C[C@@H]1CCCCO[C@H](CN(C)C(=O)CCCN(C)C)[C@@H](C)CN([C@@H](C)CO)C(=O)c2cc(NC(=O)c3ccncc3)ccc2O1 | 3.33% (inactive) | 12.1% | -1.91%
4 | Cc1noc(C)c1S(=O)(=O)Nc1ccc2c(c1)C(=O)N([C@@H](C)CO)C[C@@H](C)[C@@H](CN(C)S(=O)(=O)c1ccccc1)OCCCC[C@H](C)O2 | -1.55% (inactive) | -7.72% | -2%
5 | O=C(NCCNc1ccccc1[N+](=O)[O-])c1ccccc1F | -8.66% (inactive) | 7.69% | -6.27%
6 | O=C(CCCN1CCc2[nH]c3ccc(F)cc3c2C1)c1ccc(F)cc1 | -28.2% (active) | -21.9% | 3.29%
7 | O=C(N/N=C/c1cc(Br)c(O)c([N+](=O)[O-])c1)C(O)(c1ccccc1)c1ccccc1 | -13.8% (inactive) | -17.8% | -3.16%
8 | CC(C)(C)n1ncc2c(=O)n(Cc3ccc(Cl)cc3)cnc21 | 1.17% (inactive) | 1.78% | -4.59%
9 | CS(=O)(=O)N(CC(=O)N/N=C/c1ccccn1)c1ccc(Oc2ccccc2)cc1 | -25.9% (active) | -12.1% | -0.663%
10 | C[C@H]1CN([C@@H](C)CO)S(=O)(=O)c2ccc(-c3cncnc3)cc2O[C@H]1CN(C)Cc1ccncc1 | 0.29% (inactive) | 1.07% | 0.44%
11 | O=C(c1ccccc1)N1CC(=O)N2[C@@H](CO)[C@H](c3ccc(C#CC4CC4)cc3)[C@@H]2C1 | 4.2% (inactive) | 0.601% | -2.44%
12 | COc1ccc(OC)c(NC(=O)CSc2nc(-c3ccccc3)cc(=O)[nH]2)c1 | -0.85% (inactive) | -0.395% | -1.33%
13 | O=C(Cc1ccc(Cl)cc1)NC(=S)Nc1ccccc1O | 6.71% (inactive) | -1.88% | 5.02%
14 | Cc1cccc(NC(=O)Nc2ccc3c(c2)OCO3)n1 | 0.76% (inactive) | 7.09% | -5.02%
15 | Cc1cccc(N2C(=O)SC(N(CC(=O)O)c3cccc(C)c3)C2=O)c1 (stereo unspecified) | 2.86% (inactive) | 2.55% | 2.75%
16 | COCCNc1nc(Nc2ccccc2Cl)c2sc(-c3ccccc3)cc2n1 | -0.73% (inactive) | 28.1% | -2.05%

Row | SMILES | GFP signal change (wild-type ribosome) | OD600 change | RFP signal change
17 | CCCN(C)C[C@@H]1Oc2ncc(-c3ccccc3F)cc2C(=O)N([C@@H](C)CO)C[C@@H]1C | 9.44% (inactive) | 19.7% | -1.32%
18 | Cc1onc(-c2ccccc2Cl)c1C(=O)OCC(=O)c1ccccc1 | -21.5% (active) | 3.35% | -2.14%
19 | Cc1noc(C)c1S(=O)(=O)N(C)C[C@@H]1OCCCC[C@H](C)Oc2ccc(NC(=O)CCC(F)(F)F)cc2C(=O)N([C@H](C)CO)C[C@H]1C | -0.425% (inactive) | 1.3% | 2.1%
20 | Cc1ccc(C(=O)NCC(=O)OCC(=O)Nc2cccc(S(=O)(=O)N3CCCC3)c2)cc1C | -20.9% (active) | -2.78% | -2.48%
21 | COc1ccccc1-c1cnc2c(c1)C(=O)N([C@@H](C)CO)C[C@@H](C)[C@@H](CN(C)C(=O)c1cccnc1)O2 | 4.96% (inactive) | -0.255% | -1.54%
22 | CN(C)c1ccc(/C=C/C(=O)c2ccc(O)cc2)cc1[N+](=O)[O-] | -22.5% (active) | -13.8% | 5.33%
23 | O=C(NC(=S)NC1CCS(=O)(=O)C1)c1cccc([N+](=O)[O-])c1 (stereo unspecified) | 3.91% (inactive) | 8.03% | -1.87%
24 | COc1ccc(N2CCN(C(=O)CCNC(=O)c3ccc(Br)cc3)CC2)cc1 | 4.67% (inactive) | 3.67% | -1.33%
25 | C[C@H]1CN(C)C(=O)c2cc(N(C)C)ccc2O[C@H]1CN(C)C(=O)OC(C)(C)C | -3.1% (inactive) | -2.56% | 0.88%
26 | Cc1cc(C(=O)COc2ccccc2Cl)c(C)n1C1CC1 | -19.2% (inactive) | -34.3% | 0.284%
27 | Cc1ccc(S(=O)(=O)Nc2ccc3c(c2)C(=O)N([C@@H](C)CO)C[C@@H](C)[C@@H](CN(C)Cc2ccc(C(=O)Nc4ccccc4N)cc2)O3)cc1 | -3.29% (inactive) | -1.98% | 14%
28 | CCOC(=O)c1ccn(S(=O)(=O)c2ccc(C)cc2)c1-c1ccccc1 | -4.05% (inactive) | -26.5% | -5.7%
29 | CN1C(=O)c2cc(NC(=O)c3ccccc3)ccc2OC[C@@H]2O[C@@H](CC(=O)NC3CCCC3)CC[C@H]21 | 0.592% (inactive) | 4.01% | 0.386%
30 | CNC(=O)c1cccc2nc3ccccc3nc12 | -23.6% (active) | -17.7% | -6.61%
31 | NC(=O)c1ccccc1N(Cc1ccccc1)S(=O)(=O)c1ccccc1 | -4.05% (inactive) | -16.6% | -0.699%
32 | CNC[C@@H]1Oc2ccc(N(C)C)cc2CC(=O)N(C)C[C@@H]1C | -0.679% (inactive) | 1.44% | -1.38%
